Laboratory results reported in the supplement of paper PMC9942566.
± gives the standard deviation of the averaged measurements.

test system: Serratia marcescens K904 PosmB-luxCDABE reporter (pMQ747); experiment: PosmB-lux reporter fold induction (RLU/OD600 relative to no-compound control), highest over Biolog concentrations; higher = stronger Rcs reporter activation; conditions: wild type K904; 4 h
Protocol: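 Serratia marcescens K904 (wild type) or its isogenic ΔrcsB mutant, carrying the Rcs-dependent PosmB-luxCDABE reporter plasmid pMQ747, was grown in LB at OD600 0.1 in Biolog Phenotype MicroArray plates PM11-20 for 4 h at 30-32°C. Each compound is present at 3-4 proprietary concentrations (not stated); per the Fig. S1 legend the value given is the highest fold over those wells. Three independent trials.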

Compound	PosmB-lux reporter fold induction
CCCCCCCC[N+](C)(CCCCCCCC)CCCCCCCC [methyltrioctyl-ammonium chloride] (Biolog plate: PM19, well positions: B1-4)	1.17 ± 0.32
[Cl-].[Li+] [lithium chloride] (Biolog plate: PM17, well positions: F1-4)	1.51 ± 0.57
CC1(C)S[C@@H]2[C@H](NC(=O)C(C(=O)O)c3ccccc3)C(=O)N2[C@H]1C(=O)O (some centres not stated) [Carbenicillin] (Biolog plate: PM14, well positions: G5-8)	42 ± 28
CNC(C)C1CCC(N)C(OC2C(N)CC(N)C(OC3OCC(C)(O)C(NC)C3O)C2O)O1 (configuration not stated) [Gentamicin] (Biolog plate: PM11, well positions: G5-8)	1.41 ± 0.081
CN(C)CCCN1c2ccccc2Sc2ccc(Cl)cc21 [chlorpromazine] (Biolog plate: PM17, well positions: D9-12)	2 ± 0.77
NC[C@@H]1O[C@H](O[C@H]2[C@@H](O)[C@H](O[C@@H]3[C@@H](O)[C@H](N)C[C@H](N)[C@H]3O[C@H]3O[C@H](CN)[C@@H](O)[C@H](O)[C@H]3N)O[C@@H]2CO)[C@H](N)[C@@H](O)[C@@H]1O [Neomycin] (Biolog plate: PM11, well positions: F9-12)	1.51 ± 0.15
NC[C@@H]1O[C@H](O[C@H]2[C@@H](O)[C@H](O[C@@H]3[C@@H](O)[C@H](N)C[C@H](N)[C@H]3O[C@H]3O[C@H](CO)[C@@H](O)[C@H](O)[C@H]3N)O[C@@H]2CO)[C@H](N)[C@@H](O)[C@@H]1O [Paromomycin] (Biolog plate: PM12, well positions: C1-4)	1.63 ± 0.1
c1cnc2c(c1)ccc1cccnc12 [1,10-Phenanthroline] (Biolog plate: PM15, well positions: C9-12)	1.36 ± 0.36
O=c1[nH]c(=O)n([C@H]2C[C@H](O)[C@@H](CO)O2)cc1C(F)(F)F [trifluorothymidine] (Biolog plate: PM18, well positions: B1-4)	1.81 ± 0.69
CC[C@H]1OC(=O)[C@H](C)[C@@H](O[C@H]2C[C@@](C)(OC)[C@@H](O)[C@H](C)O2)[C@H](C)[C@@H](O[C@@H]2O[C@H](C)C[C@H](N(C)C)[C@H]2O)[C@](C)(O)C[C@@H](C)C(=O)[C@H](C)[C@@H](O)[C@]1(C)O [Erythromycin] (Biolog plate: PM11, well positions: F5-8)	1.38 ± 0.32
CC1(C)S[C@@H]2[C@H](NC(=O)COc3ccccc3)C(=O)N2[C@H]1C(=O)O.CN(C)[C@@H]1C(O)=C(C(=O)NCN2CCN(CCO)CC2)C(=O)[C@@]2(O)C(O)=C3C(=O)c4c(O)cccc4[C@@](C)(O)[C@H]3C[C@@H]12 [Penimepicycline] (Biolog plate: PM12, well positions: B5-8)	3.22 ± 1.1
CCCCCCCCCCCC[N+](C)(C)CCCS(=O)(=O)[O-] [lauryl sulfobetaine] (Biolog plate: PM19, well positions: G1-4)	2.95 ± 1.1
